The values that follow come from publication PMC4081100, “A DNA-binding-site landscape and regulatory network analysis for NAC transcription factors in Arabidopsis thaliana”.

Holding throughout (test): universal protein binding microarray (PBM); transcription factors of Arabidopsis thaliana; high values mean tight binding
What all share (conditions): protein: recombinant; tags: GST; chain copies: 2; dsDNA, one strand shown

The target in one assay is T1, GST-ANAC092(1-176) (Arabidopsis thaliana, UniProt Q9FKA0 1-176).
T1 sequence: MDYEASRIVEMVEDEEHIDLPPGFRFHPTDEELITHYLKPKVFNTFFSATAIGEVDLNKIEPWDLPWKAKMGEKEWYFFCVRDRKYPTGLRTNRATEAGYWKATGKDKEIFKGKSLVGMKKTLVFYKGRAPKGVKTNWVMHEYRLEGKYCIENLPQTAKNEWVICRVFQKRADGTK
An outline of the steps:
(§1)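 Cells were induced to make GST-tagged NAC-domain, full-length or DNA-binding-domain proteins, and zinc acetate was added for zinc-finger proteins. These proteins were purified on glutathione–Sepharose 4B, quantified by A280 or anti-GST western blot, and applied in duplicate at 200 to 500 nM final to custom all-10-mer Agilent 4 × 180K arrays that primer extension had made double-stranded. Binding is given as the normalised enrichment score (E-score) for scored gapped and ungapped 8-mers.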

For a further assay, the target named is T2, GST-ANAC019 NAC domain (Arabidopsis thaliana, UniProt Q9C932 14-162).
T2 sequence: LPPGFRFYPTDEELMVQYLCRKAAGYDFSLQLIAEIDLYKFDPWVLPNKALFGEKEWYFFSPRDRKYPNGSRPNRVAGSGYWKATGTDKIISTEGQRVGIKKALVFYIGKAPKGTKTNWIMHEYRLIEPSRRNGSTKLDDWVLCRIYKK
An outline of the steps: as §1

Another assay addresses T3, GST-ANAC055(1-171) (Arabidopsis thaliana, UniProt Q9LDY8 1-171).
T3 sequence: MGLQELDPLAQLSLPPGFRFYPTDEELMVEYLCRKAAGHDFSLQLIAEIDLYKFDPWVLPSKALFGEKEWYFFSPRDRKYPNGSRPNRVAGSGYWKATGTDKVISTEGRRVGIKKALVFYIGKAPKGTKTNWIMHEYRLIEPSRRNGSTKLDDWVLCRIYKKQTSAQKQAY
Summed up: as §1

The target of the next assay is T4, GST-ATAF1 NAC domain (Arabidopsis thaliana, UniProt Q39013 7-158).
T4 sequence: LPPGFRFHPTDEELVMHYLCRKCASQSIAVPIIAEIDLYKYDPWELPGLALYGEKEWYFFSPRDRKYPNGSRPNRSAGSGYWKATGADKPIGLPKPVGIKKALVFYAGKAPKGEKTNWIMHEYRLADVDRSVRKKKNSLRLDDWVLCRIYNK
An outline of the steps: as §1

Assay [1] concerns the target T5, GST-ANAC092(1-285) full length (Arabidopsis thaliana, UniProt Q9FKA0 1-285).
T5 sequence: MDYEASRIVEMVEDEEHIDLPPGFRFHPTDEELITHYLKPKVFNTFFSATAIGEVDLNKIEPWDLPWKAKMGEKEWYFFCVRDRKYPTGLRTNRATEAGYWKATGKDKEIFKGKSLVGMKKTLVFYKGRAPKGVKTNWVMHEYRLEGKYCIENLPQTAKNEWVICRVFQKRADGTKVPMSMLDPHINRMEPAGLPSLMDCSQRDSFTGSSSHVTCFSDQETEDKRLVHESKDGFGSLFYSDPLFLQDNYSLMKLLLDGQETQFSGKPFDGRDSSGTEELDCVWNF
Summed up: as §1

The next assay concerns the target T6, GST-NAP(1-166) (Arabidopsis thaliana, UniProt O49255 1-166).
T6 sequence: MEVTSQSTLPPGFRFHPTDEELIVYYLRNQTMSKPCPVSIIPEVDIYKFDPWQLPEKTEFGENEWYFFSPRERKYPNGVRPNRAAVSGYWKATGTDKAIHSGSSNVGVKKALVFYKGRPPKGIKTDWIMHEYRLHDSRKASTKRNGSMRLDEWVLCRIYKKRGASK
An outline of the steps: as §1

The target of a further assay is T7, GST-NST2(1-184) (Arabidopsis thaliana, UniProt Q9M274 1-184).
T7 sequence: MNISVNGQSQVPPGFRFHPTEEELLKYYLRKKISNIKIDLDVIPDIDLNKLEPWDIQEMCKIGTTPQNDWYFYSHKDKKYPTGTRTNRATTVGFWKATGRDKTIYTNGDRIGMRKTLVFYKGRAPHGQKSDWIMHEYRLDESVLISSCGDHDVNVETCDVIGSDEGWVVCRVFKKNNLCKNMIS
Summed up: as §1

In a further assay the target is T8, GST-SND1(1-203) (Arabidopsis thaliana, UniProt Q9LPI7 1-203).
T8 sequence: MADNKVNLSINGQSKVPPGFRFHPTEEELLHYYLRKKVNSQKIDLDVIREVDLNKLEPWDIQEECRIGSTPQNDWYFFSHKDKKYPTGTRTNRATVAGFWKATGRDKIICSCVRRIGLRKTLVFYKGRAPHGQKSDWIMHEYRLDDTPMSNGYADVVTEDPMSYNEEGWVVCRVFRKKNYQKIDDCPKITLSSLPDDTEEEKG
An outline of the steps:
as §1

For another assay, the target named is T9, GST-VND3 NAC domain (Arabidopsis thaliana, UniProt Q9FH59 12-162).
T9 sequence: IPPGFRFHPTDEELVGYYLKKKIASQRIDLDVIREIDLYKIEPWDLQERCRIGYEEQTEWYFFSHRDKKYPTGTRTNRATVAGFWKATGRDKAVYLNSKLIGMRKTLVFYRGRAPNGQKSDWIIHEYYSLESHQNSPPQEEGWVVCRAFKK
Summed up: as §1

Another assay concerns the target T10, GST-VND7 NAC domain (Arabidopsis thaliana, UniProt Q9C8W9 9-158).
T10 sequence: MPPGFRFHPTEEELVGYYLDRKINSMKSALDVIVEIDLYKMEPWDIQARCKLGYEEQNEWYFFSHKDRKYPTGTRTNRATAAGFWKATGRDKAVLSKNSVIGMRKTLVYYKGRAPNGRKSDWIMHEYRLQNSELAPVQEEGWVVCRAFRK
An outline of the steps:
as §1

For another assay, the target named is GST-NTL6(1-168) (Arabidopsis thaliana, UniProt Q9SCK6 1-168). An outline of the steps:
as §1

For the next assay, the target named is T11, GST-NTL8 NAC domain (Arabidopsis thaliana, UniProt Q9XIN7 14-156).
T11 sequence: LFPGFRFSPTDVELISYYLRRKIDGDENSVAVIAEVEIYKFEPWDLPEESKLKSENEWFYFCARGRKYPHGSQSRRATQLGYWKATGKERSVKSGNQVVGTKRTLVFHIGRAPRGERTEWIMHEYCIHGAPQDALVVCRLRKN
An outline of the steps: as §1

Chain of GST-NTL6(1-168) (Q9SCK6 1-168): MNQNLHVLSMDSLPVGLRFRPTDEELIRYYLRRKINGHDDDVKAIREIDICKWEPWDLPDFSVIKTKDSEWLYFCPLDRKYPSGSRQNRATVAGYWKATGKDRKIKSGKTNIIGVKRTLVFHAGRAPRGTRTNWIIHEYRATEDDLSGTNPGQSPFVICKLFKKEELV

As to TGCGTGAA, the binding signal turned out to be 0.325 E-score in the assay with GST-ANAC092(1-176); 0.327 E-score with GST-ANAC019 NAC domain; 0.258 E-score with GST-ANAC055(1-171); 0.234 E-score with GST-ATAF1 NAC domain; 0.414 E-score in [1]; 0.189 E-score with GST-NAP(1-166). Besides, the binding signal with GST-NST2(1-184) came out at 0.198 E-score; with GST-SND1(1-203), 0.338 E-score; with GST-VND3 NAC domain, 0.281 E-score; in the assay with GST-VND7 NAC domain it was 0.263 E-score.

With AGAGGAAA, the binding signal with GST-ANAC092(1-176) was 0.115 E-score; in the assay with GST-NTL6(1-168), 0.126 E-score; with GST-ATAF1 NAC domain, 0.0666 E-score; in assay [1], 0.0695 E-score; in the assay with GST-NTL8 NAC domain, 0.45 E-score; with GST-SND1(1-203), 0.144 E-score. In addition, the binding signal is 0.0951 E-score in the assay with GST-VND3 NAC domain and 0.0583 E-score with GST-VND7 NAC domain.

For the sequence TATACGCA, the binding signal came to 0.311 E-score with GST-ANAC092(1-176); 0.232 E-score in the assay with GST-ANAC019 NAC domain; 0.32 E-score with GST-ANAC055(1-171); 0.231 E-score in the assay with GST-ATAF1 NAC domain; 0.4 E-score in assay [1]; 0.25 E-score with GST-NAP(1-166). Moreover, the binding signal was found to be 0.243 E-score in the assay with GST-NST2(1-184), 0.298 E-score with GST-SND1(1-203), 0.29 E-score with GST-VND3 NAC domain and 0.102 E-score with GST-VND7 NAC domain.

With ACGTAAAC, the binding signal turned out to be 0.397 E-score in the assay with GST-ANAC092(1-176); 0.427 E-score with GST-ANAC019 NAC domain; 0.355 E-score with GST-ANAC055(1-171); 0.321 E-score in the assay with GST-ATAF1 NAC domain; 0.43 E-score in assay [1]; 0.368 E-score with GST-NAP(1-166). Besides, the binding signal came out at 0.317 E-score in the assay with GST-NST2(1-184), 0.404 E-score with GST-SND1(1-203), 0.402 E-score with GST-VND3 NAC domain and 0.266 E-score in the assay with GST-VND7 NAC domain.

For the sequence ATTGCTTA, the binding signal with GST-ANAC092(1-176) stood at 0.273 E-score; with GST-NTL6(1-168), 0.423 E-score; in assay [1], 0.319 E-score; in the assay with GST-NST2(1-184), 0.288 E-score; with GST-NTL8 NAC domain, 0.0937 E-score; with GST-SND1(1-203), 0.457 E-score. In addition, the figures for the binding signal with GST-VND3 NAC domain and with GST-VND7 NAC domain were 0.16 E-score and 0.172 E-score, respectively.

Turning to TTAAGCAA, the binding signal with GST-ANAC092(1-176) came to 0.357 E-score; with GST-NTL6(1-168), 0.471 E-score; with GST-ANAC055(1-171), 0.133 E-score; with GST-ATAF1 NAC domain, 0.133 E-score; in [1], 0.356 E-score; in the assay with GST-NST2(1-184), 0.334 E-score. For the same sequence, the binding signal in the assay with GST-NTL8 NAC domain amounted to 0.252 E-score; with GST-SND1(1-203), 0.473 E-score; with GST-VND3 NAC domain it was 0.198 E-score; in the assay with GST-VND7 NAC domain, 0.227 E-score.

For the sequence GCACGTTA, the binding signal with GST-ANAC092(1-176) worked out at 0.433 E-score; with GST-ANAC019 NAC domain, 0.153 E-score; with GST-ANAC055(1-171), 0.205 E-score; with GST-ATAF1 NAC domain, 0.226 E-score; in [1], 0.464 E-score; in the assay with GST-NAP(1-166), 0.222 E-score. The binding signal with GST-NST2(1-184) is 0.234 E-score; with GST-SND1(1-203), 0.369 E-score; with GST-VND3 NAC domain, 0.217 E-score; with GST-VND7 NAC domain, 0.246 E-score.

Regarding ACGGAACA, the binding signal with GST-ANAC092(1-176) turned out to be 0.224 E-score; with GST-ANAC019 NAC domain, 0.418 E-score; with GST-ANAC055(1-171) it was 0.418 E-score; in the assay with GST-ATAF1 NAC domain, 0.304 E-score; in assay [1] it was 0.289 E-score; in the assay with GST-NAP(1-166), 0.336 E-score. Further, the binding signal in the assay with GST-NST2(1-184) is 0.166 E-score; in the assay with GST-SND1(1-203) it was 0.217 E-score; with GST-VND3 NAC domain, 0.352 E-score; with GST-VND7 NAC domain, 0.409 E-score.
